Source: PubChem
Sampled rows, rich in hits. Any-hit rate of the full collection: about 2.9%.
Nrf2 inh = inhibitors of Nrf2 signaling; A549 ARE-Fluc reporter, luciferase luminescence, 18-24 h; Potency, µM (titrated, usually from 46 µM), inactives show at the top dose activity change, negative = inhibition, hits mostly inhibitors; actives 2.1% (n = 360,000); note: % is set by controls: 0 for no effect and ±100 for the full control effect; nearly all actives have a fitted effect of over 60% in size
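Two sequential reads on A549 ARE_Fluc cells exposed to compound for 18-24 h: a CellTiter-Fluor fluorescence read for viability, then a luciferase luminescence read for Nrf2/ARE activity.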
ATXN2 expr inh = inhibitors of ATXN2 expression | AID 1745845 | actives 0.72% (n = 360,000) | Potency, µM (top dose mostly 57 µM), for the others: at the highest dose activity change, negative = inhibition, actives largely listed as inhibitors | HEK-293 ATXN2-luciferase reporter, luminescence, 24 h; note: % is set by controls: 0 for no effect and ±100 for the full control effect; nearly all actives have a fitted effect of over 55% in size
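ATXN2-luciferase reporter cells (luciferase flanked by upstream and downstream ATXN2 gene portions) were treated 24 h at 37 °C with compounds at up to 57 uM. SteadyGlo luminescence gave expression; GF-AFC fluorescence gave viability.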
A549 viability = kills or reduces viability of A549 cells in Nrf2 counter-screen. A549 ARE-Fluc cells, CellTiter-Fluor viability, 18-24 h. Potency, µM (doses to about 46 µM), for inactives: top-dose activity change, negative = cytotoxicity, actives largely listed as inhibitors. actives 0.16% (n = 390,000); note: % is set by controls: 0 for no effect and ±100 for the full control effect
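A549 ARE_Fluc cells in 5% FBS OPTI-MEM were exposed to compounds in concentration-response for 18-24 h at 37 deg C. Viability was read by CellTiter-Fluor fluorescence (Ex 405/Em 525) after 30 min, before the luciferase read.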
Nrf2 activator = activates Nrf2 signaling. actives 0.31% (n = 410,000). AREc32 ARE-luciferase reporter (MCF7-derived line), luminescence, 24 h. Potency, µM (doses to about 46.1 µM), inactives show at the highest dose activation, most hits filed as activators; note: % of control where 0% means no effect; nearly all actives have a fitted effect of over 65% in size
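Quantitative high-throughput format: AREc32 reporter cells, 1000 per well, received compound by pin transfer and were incubated 24 hr at 37 deg C, 5% CO2, before Steady-Glo luminescence detection.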
S2 tox = cell viability loss in ATXN counter-screen; actives 0.49% (n = 400,000); Potency, µM (titrated, usually from 56.7 µM), most hits filed as cytotoxic; S2 cells (HEK-293 line with an ATXN2-luciferase reporter) viability, CellTiter-Fluor protease fluorescence, 24 h; AID 651635; note: nearly all actives have a fitted effect of over 40% in size
Numbers without * were called inactive; i = inactive; ? = inconclusive; · = no result shown; ! = not active in a repeat; [ ] = dose if it differs, or a comment. Calls come from the whole dose curve; as a rule, active = well fitted curve in the direction sought with a large enough effect; inconclusive = small, poorly fitted or top-dose-only effect, or another doubt; inactive = no such curve, though single readings can be large; an effect the other way counts as inactive or inconclusive. Potency is the fitted concentration of half-maximal effect.

SMILES | Nrf2 inh | ATXN2 expr inh | A549 viability | Nrf2 activator | S2 tox
CC(C)(C)c1ccc(-n2ncc3c2CCCC3NC(=O)CCC2=NNC(=O)CC2)cc1 (stereo not drawn) | · | · | · | 4% | i
CCc1nc2ccc(C(=O)N3CCN(c4ccccc4)CC3)cn2c1N(CCC(C)C)CCN(C)C | · | 0% | · | 7% | i
COc1ccc(CCCc2nnc(SCC(=O)NN)o2)cc1 | 0% | -8% | -1% | -1% | i
CC(=O)Oc1ccc2c(c1)cc(C)n2C | ? | 16% | 2% | 0% | i
CCOC(=O)C1=C(Cc2ccc(F)cc2)C(=O)c2ccccc2C1=O | · | ? | 16µM* | 9% | ?
COc1ccc(NCc2n[nH]c(=O)c3ccccc23)cc1 | -27% | 3% | -1% | 0% | i
COc1ccc(C(C)=O)cc1COC(=O)CNC(=O)c1ccccc1F | 9% | 8% | -9% | 0% | i
COc1ccc(N2CC(NC(=O)c3ccc(Br)o3)CC2=O)cc1 (stereo not drawn) | · | · | 0% | -1% | ·
N#CC(=Cc1ccccn1)c1nc(-c2ccc(Cl)cc2)cs1 | · | · | · | 13µM* | i
CCc1ccc(-c2cc(C(=O)N3N=C(C(F)F)CC3(O)C(F)F)c3ccccc3n2)cc1 (stereo not drawn) | 21µM* | -2% | 23µM* | 4% | ?
CCCCCCC[C@@H](C/C=C/CCC(=O)N(C)C/C(=C/Cl)C/C(=C\C(=O)N1CC(OC)=CC1=O)OC)OC | ? | ? | ? | 7% | 22µM*
O=C1/C(=C\c2ccc(O)c(O)c2)SC(=S)N1Cc1ccccc1 | -25% | ? | ? | 3% | 28µM*
Cc1[nH]c2ccccc2c(=O)c1CN(C)Cc1ccccc1 | 13% | 1% | 18% | 1% | i
CO[C@H]1C=CO[C@@]2(C)Oc3c(C)c(O)c4c(O)c(c(C=NN5CCN(C)CC5)c(O)c4c3C2=O)NC(=O)C(C)=CC=C[C@H](C)[C@H](O)[C@@H](C)[C@@H](O)[C@@H](C)[C@H](OC(C)=O)[C@@H]1C | ? | 19% | ? | 8% | 28µM*
COc1ccc(NC(=O)CC2C(=O)N(C)C(=S)N2CCc2ccc(F)cc2)cc1 (stereo not drawn) | 23µM* | -37% | ? | 9% | i
CCCOc1ccc(C(=O)NCCC(=O)NCCCC(=O)O)cc1 | 3% | 2% | 4% | 0% | i
CN(C)C(=O)c1ccc(NC(=O)c2cc(-c3ccco3)nc3ccccc23)cc1 | 10% | 1% | -4% | 11µM* | i
CC(C)(C)c1ccc(C(=O)N2CCC(=O)N([C@H](COCc3ccccc3)Cc3ccccc3)CC2)cc1 | · | 32µM* | · | 0% | ·
N=c1c2c(ncn1-c1ccccc1)Oc1ccc3ccccc3c1C2c1ccc2c(c1)CCO2 (stereo not drawn) | ? | · | 16µM* | · | ·
C[C@@H](NC(=O)c1[nH]cnc1C(=O)Nc1ccccc1)c1ccccc1 | 23µM* | ? | -8% | -2% | ?
Nc1nn(-c2ccccc2)c(N)c1N=Nc1ccc2c(c1)OCO2 | -10% | 66% | 15µM* | -1% | ?
COC(=O)c1sccc1NC(=O)COc1ccccc1Cl | ? | 101% | 3% | 13µM* | i
Cc1ccc(S(=O)(=O)N2CCOCC2)cc1NC(=O)COC(=O)Cc1ccc(Cl)cc1 | 9% | 3% | 10% | 0% | i
CC1Cc2cc(S(=O)(=O)NCc3ccc(N(C)C)cc3)ccc2N1C(=O)C1CCC1 (stereo not drawn) | 23µM* | ? | -2% | 5% | i
CS(=O)(=O)c1ccc(Cl)c(NC(=O)COC(=O)c2ccc(F)cc2Cl)c1 | 12µM* | -21% | 13% | -1% | i
SMILES | Nrf2 inh | ATXN2 expr inh | A549 viability | Nrf2 activator | S2 tox
O=C(CSC1=Nc2ccccc2C2=NC(CCC(=O)NC3CCCCC3)C(=O)N12)Nc1cccc(Cl)c1 (stereo not drawn) | ? | -2% | ? | 3% | i
COc1ccc(CCC(=O)Nc2ccc(OC)c(S(=O)(=O)N3CCCCC3)c2)cc1 | 16µM* | · | ? | -1% | i
O=C(Nc1ccc(N2CCOCC2)nc1)c1ccc(Cl)cc1 | 21µM* | 11% | -20% | 0% | i
COc1ccc(OCC(=O)N2CCC(c3nc4ccccc4s3)CC2)cc1 | -28% | -23% | 1% | 5% | ?
CC1CCCCC1NC(=O)Cn1cc([N+](=O)[O-])ccc1=O (stereo not drawn) | 1% | · | -3% | -1% | i
CCc1ccc(OCCn2c(C3CC(=O)N(Cc4ccc(F)cc4)C3)nc3ccccc32)cc1 (stereo not drawn) | 15µM* | ? | -17% | -3% | ·
COc1ccc(CNC(=O)c2cc3c(-c4ccc(Cl)cc4)nn(C)c3s2)cc1 | -10% | · | -2% | 6% | ·
COc1ccc(-c2noc(CCCC(=O)O)n2)cc1 | 1.8µM* | 4µM* | -2% | -2% | i
O=S(=O)(c1ccc(F)cc1)n1ccc(-c2cccc(OCc3ccc(Cl)cc3Cl)c2)n1 | -15% | -5% | 3% | 0% | i
COCCCNC(=O)c1ccc(-n2c(-c3ccccc3)cc3c2CCCC3)cc1 | -10% | · | 2% | 13µM* | ·
COc1cccc(-c2csc(N3CCN(C(=S)NCC(C)C)CC3)n2)c1 | 18µM* | ? | -4% | 2% | i
COc1ccc(C(=O)Nc2cnc3sc(C)nn3c2=O)cc1 | 0% | -15% | -11% | 2% | i
COc1cc(/C=N/NC(=O)c2cccnc2)ccc1OC(=O)c1ccco1 | 1% | 1% | 3%[1.84 µM] | 0% | i
CN(c1ccccc1)S(=O)(=O)c1nnc(NC(=O)c2ccco2)s1 | 7.3µM*! | 4% | -3% | 0% | i
Cc1ccc(N2C(=O)c3n[nH]c(C)c3C2c2ccco2)cc1 (stereo not drawn) | ? | 39% | -9% | 0% | i
O=S(=O)(O)c1cc(O)c2c(O)c(N=Nc3cc(Cl)ccc3O)c(S(=O)(=O)O)cc2c1 | 21µM* | ? | 15µM* | -1% | 8.9µM*
COC(=O)N/N=C/c1ccc(-c2ccc(C)c(Cl)c2)o1 | 15% | 10% | -1% | 2% | i
COc1cccc(CNC(=O)N2CCN(c3ccccc3C)CC2)c1 | -11% | 10% | 3% | 0% | i
COc1cc(C#N)ccc1OCC(=O)Nc1ccc(C)c(S(=O)(=O)N2CCOCC2)c1 | -29% | · | -2% | 3% | i
O=C(N/N=C/c1ccccc1O)c1cccc(C(F)(F)F)c1 | ? | 3.2µM* | -9% | 4% | ?
O=C(Nc1cc(Cl)cc(Cl)c1)c1ccc(Cn2c(=O)[nH]c3ccsc3c2=O)cc1 | ? | -24% | -5% | 0% | 19µM*
CCc1nc(N)nc(N)c1-c1ccc(NCCN)c([N+](=O)[O-])c1 | · | -32% | · | 0% | ?
